Broadly, the Inhibition is the relative decrease from the control value, in per cent. Read a high Inhibition as a strong effect.

Assay type in all cases: functional
Assay [1] has as its system Plasmodium falciparum. The assay can be described thus: GSK_TCMDC: Inhibition of Plasmodium falciparum 3D7 in whole red blood cells, using parasite LDH activity as an index of growth. Test compounds present at 2uM.
In assay [2] the test system is Plasmodium falciparum. The assay can be described thus: GSK_TCMDC: Inhibition of Plasmodium falciparum Dd2 in whole red blood cells, using parasite LDH activity as an index of growth. Test compounds present at 2uM.
Assay [3] has as its system HepG2. Description: GSK_TCMDC: Percent inhibition of human HepG2 cell line. Test compounds present at 10uM.

`O=C(C=Cc1ccc(Cl)c(Cl)c1)NCCCCCN1CCC(CCCNS(=O)(=O)c2cccc(C(F)(F)F)c2)CC1`: the results for the Inhibition in assay [1], in assay [2] and in assay [3] were 100%, 59% and 99%, respectively.

As for `COc1cccc(CN2Cc3ccccc3OC3(CCN(Cc4c[nH]c5cnccc45)CC3)C2)c1.O=C(O)C(F)(F)F`, the Inhibition in assay [1] is listed as 83%; in assay [2], 83%; in assay [3] it was 39%.

With `O=C(Cc1ccc(Cl)cc1)Nc1cc(Cl)ccc1Cn1cnc(N2CCNCC2)cc1=O.O=C(O)C(F)(F)F`, the Inhibition in assay [1] is recorded as 97%; in assay [2], 2%; in assay [3] it was 9%.

Take `Cc1ccccc1CNc1ccc2nc(N)nc(N)c2c1`: the Inhibition stood at 100% in assay [1], 90% in assay [2] and 59% in assay [3].

As for `COc1ccccc1-c1csc(C(=O)NCC2CCN(Cc3ccc(C(C)C)cc3)C2)c1.O=C(O)C(F)(F)F` (centres undefined), the figures for the Inhibition in assay [1], in assay [2] and in assay [3] were 81%, 6% and 24%, respectively.

With `Cc1c(S(=O)(=O)Nc2ccc3nccc(N4CCN[C@H](C)C4)c3c2)sc2ccc(Cl)cc12.Cl`, the Inhibition is on record as 96% in assay [1], 0% in assay [2] and 16% in assay [3].

Regarding `COc1ccc2nccc([C@@H](O)CN3CCC(NC(=O)c4ccc(OC)c(N)c4)CC3)c2c1.CS(=O)(=O)O`, the Inhibition in assay [1] came to 93%; in assay [2], 0%; in assay [3], 9%.

In the case of `CC(C)(C)c1ccc2[nH]c(-c3ccc(C(=O)NCc4cccc(C(F)(F)F)c4)cc3)nc2c1`, the Inhibition in assay [1] is 98%; in assay [2], 26%; in assay [3], 9%.

Consider `Cc1cc(N2Cc3ccccc3C2)nc(Nc2cccc(C#N)c2)n1`, for which the Inhibition is given as 100% in assay [1], 97% in assay [2] and 6% in assay [3].

For `COc1ccc(F)cc1-c1ccccc1CNC(=O)c1cnn(-c2ccc([N+](=O)[O-])cc2)c1C(F)(F)F`, the Inhibition is on record as 89% in assay [1], 75% in assay [2] and 0% in assay [3].

For `CCCCc1ccc(-c2c(N)nc(N)nc2CC)cc1`, the Inhibition in assay [1] is recorded as 95%; in assay [2], 0%; in assay [3] it was 63%.

`COCCNCc1ccc(-c2cccc(CNc3ccc(OC)cc3)c2)cc1.O=C(O)C(F)(F)F`: the Inhibition was determined as 94% in assay [1], 2% in assay [2] and 16% in assay [3].

Turning to `CCOc1cc(C)ccc1N1CCN(CCCCNC(=O)c2ccc(NC(=O)c3ccc(Cl)cc3)cc2)CC1.Cl`, the Inhibition in assay [1] is given as 100%; in assay [2], 46%; in assay [3], 19%.

For `CC1(C)CC(NCCCCCCCOc2ccc(OCc3ccccc3)cc2)CC(C)(C)N1.Cl`, the Inhibition in assay [1] is listed as 100%; in assay [2] it was 73%; in assay [3] it was 99%.

Take `CC(C)c1ccc(NC(=O)c2ccc(C(=O)NC3CCN(Cc4ccsc4)C3)cc2)cc1.O=C(O)C(F)(F)F` (centres undefined): the Inhibition in assay [1] is on record as 82%; in assay [2], 28%; in assay [3], 17%.

As to `COC(=O)Cn1c(C2CCN(CC3CCC(NC(=O)/C=C/c4ccc(Cl)c(Cl)c4)CC3)CC2)nc2ccccc21` (centres undefined), the Inhibition in assay [1] is listed as 95%; in assay [2] it was 17%; in assay [3] it was 12%.

Take `CCOC(=O)c1nc(-c2cc(Cl)nc(Cl)c2)[nH]c1NC(=S)NCCCN1CCOCC1`: the Inhibition is 89% in assay [1], 71% in assay [2] and 13% in assay [3].

For the compound `CN(C)c1cc(NN=Cc2cc(Cl)ccc2O)nc(N(C)C)n1`, the Inhibition in assay [1] was 98%; in assay [2] it was 98%; in assay [3] it was 3%.

Take `CC(Oc1c(C2CCN(CCCCNC(=O)c3ccc(-c4ccc(C#N)cc4)cc3)CC2)ccc2c1CCCC2)C(N)=O` (centres undefined): the Inhibition worked out at 100% in assay [1], 83% in assay [2] and 41% in assay [3].

As to `CC(C)CCNc1nc(NCc2ccccc2)c2cc(O)ccc2n1`, the results for the Inhibition in assay [1], in assay [2] and in assay [3] were 100%, 92% and 25%, respectively.

On to `Cl.O=S(=O)(Nc1ccc2nccc(N3CCNCC3)c2c1)c1ccc(-c2ccccc2)cc1`, for which the Inhibition in assay [1] is given as 100%; in assay [2] it was 0%; in assay [3], 0%.

Regarding `Cc1cccc(C)c1N1CCN(C2CCC(NC(=O)/C=C/c3ccccc3)CC2)CC1` (centres undefined), the Inhibition in assay [1] was determined as 83%; in assay [2] it was 34%; in assay [3], 38%.

With `O=S(=O)(Nc1ccc(CCN2CCC(N3CCCCC3)CC2)cc1)c1cccc2cccnc12`, the results for the Inhibition in assay [1], in assay [2] and in assay [3] were 100%, 45% and 14%, respectively.

Regarding `COc1ccc2nccc([C@@H](O)CN3CCC(NC(=O)c4ccc(C5(C(F)(F)F)N=N5)cc4)CC3)c2c1`, the Inhibition in assay [1] is reported as 97%; in assay [2], 41%; in assay [3], 8%.

On to `CCOC(=O)c1ccc(N2CCCCC2)c(NC(=O)C(Cl)(Cl)Cl)c1`, for which the Inhibition in assay [1] came to 96%; in assay [2] it was 97%; in assay [3], 11%.

On to `Br.Oc1ccc(CCNCCCCCCNCCc2ccc(-c3ccccc3)cc2)cc1O`, for which the Inhibition in assay [1] is 100%; in assay [2], 8%; in assay [3], 72%.

For `OCCCCCCNc1nc(NCc2ccccc2-c2ccc(C(F)(F)F)cc2)nc(N2CCNCC2)n1`, the Inhibition worked out at 89% in assay [1], 16% in assay [2] and 13% in assay [3].

Regarding `CC(C)CCN1CCCN(Cc2cccc(C(=O)Nc3ccc(C(C)(C)C)cc3)c2)CC1.O=C(O)C(F)(F)F`, the Inhibition was determined as 85% in assay [1], 1% in assay [2] and 33% in assay [3].

Source of the values: ChEMBL document CHEMBL1157539, “Thousands of chemical starting points for antimalarial lead identification” (Nature, 2010).
